# Measured values as given in the supplement of paper PMC4166925.
# ± gives the standard deviation of the averaged measurements. Whole data set: some 33,000 sequences, median “E-score (dimensionless, -0.5 to 0.5)” near -0.049, cut for the highest 2% near 0.37. Many of the other results were omitted from the sample, so the highest values are more common in it than they were.
# Tested on: T1, PmTbr T-box DNA-binding domain (GST fusion)
# T1 sequence: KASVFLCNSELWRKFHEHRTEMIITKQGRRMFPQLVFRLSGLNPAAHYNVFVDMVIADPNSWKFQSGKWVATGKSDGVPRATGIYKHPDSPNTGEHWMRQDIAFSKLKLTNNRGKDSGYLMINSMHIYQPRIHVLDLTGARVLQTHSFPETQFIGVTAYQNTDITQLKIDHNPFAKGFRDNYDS
# Test: PBM E-score of 8-mer (E-score (dimensionless, -0.5 to 0.5)); Tbr is Tbrain of the sea star Patiria miniata (Pm) or the sea urchin Strongylocentrotus purpuratus (Sp); higher = stronger binding preference
# Settings: the construct has about 5 more residues each side
# How it was run: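 Primer extension turned Universal Agilent oligonucleotide arrays double-stranded. They were incubated with 200 nM protein in PBS (pH 7.5); the protein was a GST-fused Tbr T-box DNA-binding domain expressed in BL21 E. coli at 20 °C and purified on glutathione. Every ungapped 8-mer was scored from the scanned, quantified probe intensities, and the Universal PBM Analysis Suite gave each an enrichment E-score averaged over duplicate arrays.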
row,Sequence,PBM E-score of 8-mer
1,GACCTCAC,0.0743 ± 0.032
2,GAAACCGA,-0.0132 ± 0.073
3,CACCTGCC,0.406 ± 0.021
4,AGAGCCAC,-0.0799 ± 0.014
5,ATCACCTG,0.379 ± 0.019
6,CCTAATAG,-0.122 ± 0.052
7,GTGGCTCA,0.0273 ± 0.048
8,AACACTCA,0.323 ± 0.0094
9,CATAGATA,-0.161 ± 0.051
10,AACCTAAC,0.0221 ± 0.052
11,ACAGGGCG,0.0776 ± 0.037
12,GCAAGCCA,-0.221 ± 0.037
13,GCTGTTCA,0.0254 ± 0.024
14,CTATAGAA,-0.129 ± 0.058
15,ACTAACAC,0.412 ± 0.007
16,AGCTTAGC,-0.0359 ± 0.0015
17,CTTCGCAC,0.454 ± 0.019
18,CTTATGGC,-0.0928 ± 0.041
19,CGCCGCAA,-0.0674 ± 0.0034
20,CAGCCCTG,-0.294 ± 0.015
21,ATGTTAGA,-0.236 ± 0.027
22,GAGGTGAC,0.4496 ± 0.0027

row,Sequence,PBM E-score of 8-mer
1,GGCTCGCA,0.136 ± 0.053
2,GCTCTATA,-0.25 ± 0.048
3,ATTCTGAG,-0.131 ± 0.012
4,GTGTGACA,0.4709 ± 0.0035
5,CCTCACAA,0.155 ± 0.016
6,ACTAGGTG,0.425 ± 0.012
7,TGTGCAAA,0.197 ± 0.043
8,CTCGCGCC,0.401 ± 0.013
9,ATTGTCGC,0.292 ± 0.024
10,ATAGCACG,0.358 ± 0.017
11,GGTCAACA,0.123 ± 0.0043
12,AATAACAC,0.339 ± 0.052
13,CTTCTATA,-0.287 ± 0.067
14,CCATACTC,0.0602 ± 0.026
15,GAAGGTAC,-0.214 ± 0.046
16,ACGATCTG,0.189 ± 0.015
17,CGTACCCC,-0.186 ± 0.063
18,AAGGTGTC,0.4879 ± 0.0035
19,AGAGCAAA,-0.099 ± 0.029
20,ATTTTTGA,-0.289 ± 0.044
21,GACGCGTA,0.0611 ± 0.022
22,GGCATTAC,-0.165 ± 0.0079

row,Sequence,PBM E-score of 8-mer
1,CACCTCGA,0.4483 ± 0.002
2,ATTATCAC,0.38 ± 0.053
3,CCCACTTC,0.1799 ± 0.00066
4,TCACCTGA,0.353 ± 0.019
5,AATGTCGG,-0.0392 ± 0.026
6,CTCACGCA,0.306 ± 0.019
7,CTCTTTTA,0.105 ± 0.092
8,AAGAGGTA,-0.158 ± 0.021
9,GAGTCACA,0.237 ± 0.0075
10,GATGCCAC,0.182 ± 0.072
11,AGACAGGC,-0.103 ± 0.03
12,AAAGTGAC,0.392 ± 0.012
13,GATGAAGA,-0.134 ± 0.051
14,ATCGCGAG,0.249 ± 0.0038
15,CCGTTAGA,0.0408 ± 0.021
16,AACCTGAC,0.111 ± 0.026
17,AGACTAGG,-0.0553 ± 0.059
18,ACTGCGAA,0.315 ± 0.012
19,CTGTCTTC,0.0449 ± 0.021
20,CCCCTTAG,-0.195 ± 0.0038
21,CATCAGGG,-0.024 ± 0.045
22,CGGCGTTA,0.189 ± 0.00085

row,Sequence,PBM E-score of 8-mer
1,GTCCATGA,-0.052 ± 0.031
2,ACACCCCG,0.397 ± 0.029
3,CAAGTGAC,0.325 ± 0.021
4,GATAGCAA,0.202 ± 0.052
5,ACAGAGGC,0.0769 ± 0.02
6,CGCTTCAA,0.0949 ± 0.078
7,AAAACCTA,-0.209 ± 0.086
8,GAGGAATA,-0.274 ± 0.02
9,AAGTGTTC,0.298 ± 0.012
10,TCTGAGAA,-0.135 ± 0.0068
11,ATCACAAA,0.0643 ± 0.013
12,CCCACACC,0.43 ± 0.019
13,ATAGGCAC,-0.0213 ± 0.017
14,AACACCGT,0.329 ± 0.0059
15,AAATTCAC,0.263 ± 0.021
16,AGGGGGGC,-0.222 ± 0.034
17,ATTGGCGA,0.156 ± 0.027
18,ATTGCTCG,-0.0286 ± 0.034
19,GCGTGTCA,0.276 ± 0.034
20,GGTGTTAA,0.479 ± 0.0049
